In PubChem BioAssay (Tox21) one finds Potency data, which are given here for ten compounds.

The target in test [1] is Peroxisome proliferator-activated receptor delta (Homo sapiens) (UniProt Q03181). Kind of test: qHTS assay to identify small molecule agonists of the peroxisome proliferator-activated receptor delta (PPARd) signaling pathway (AID 743212). Summed up:
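Quantitative high-throughput agonist screen in a HEK293H beta-lactamase reporter line under UAS control. Compounds in DMSO, at 37 C. Fluorescence read after 2 h with FRET substrate at room temperature.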

For test [2] the target is unchanged. Nature of the test: qHTS assay to identify small molecule antagonists of the peroxisome proliferator-activated receptor delta (PPARd) signaling pathway (AID 743215; active = well fitted inhibition curve with a large enough effect in the signal ratio in the repeat runs, not every such curve was filed as active; the % refers to the signal ratio;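 note: cells stimulated with agonist L165041 at 300 nM final during compound exposure; series mostly up to about 62 µM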). Summed up:
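Read-out is beta-lactamase FRET fluorescence, measured 2 h after substrate addition at room temperature. Beforehand, UAS-bla HEK293H cells carrying the PPARd reporter were exposed to compounds with L165041 at 300 nM final for 17 h at 37 C.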

The target of test [3] is Bile acid receptor (Homo sapiens) (UniProt Q96RI1). Kind of test: qHTS assay to identify small molecule agonists of the farnesoid-X-receptor (FXR) signaling pathway (AID 743220; active = well fitted activation curve with a large enough effect in the signal ratio in the repeat runs, not every such curve was filed as active; the % refers to the signal ratio). Summed up:
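Beta-lactamase reporter under UAS control in GeneBLAzer FXR HEK 293T cells (5000/well) measured with LiveBLAzer FRET substrate after 2 h at room temperature. Compound exposure lasted 16 h at 37C.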

The nature of test [4]: qHTS assay to identify small molecule antagonists of the farnesoid-X-receptor (FXR) signaling pathway - cell viability counter screen (AID 743221; active = well fitted cell-killing curve with a large enough effect in the repeat runs, not every such curve was filed as active; note: nearly all actives have a fitted effect of over 50% in size). Summed up: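 Compound effects on cell number were measured as CellTiter-Glo luminescence in HEK 293T cells expressing FXR-UAS-bla, after 16 h at 37 C with 50 uM CDCA (final).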
The target in test [5] is Vitamin D3 receptor (Homo sapiens) (UniProt P11473). Kind of test: qHTS assay to identify small molecule antagonists of the vitamin D receptor (VDR) signaling pathway (AID 743223; active = well fitted inhibition curve with a large enough effect in the signal ratio in the repeat runs, not every such curve was filed as active; the % refers to the signal ratio). Summed up:
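Beta-lactamase activity in VDR-bla cells is measured by FRET substrate fluorescence (2 h, room temperature) after cells spend 16 h at 37C with test compound and 3 nM final 1alpha,25-dihydroxyvitamin D3.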

A short description of test [6]: qHTS assay to identify small molecule antagonists of the vitamin D receptor (VDR) signaling pathway - cell viability counter screen (AID 743225; active = well fitted curve in the direction sought with a large enough effect in the repeat runs; an effect the other way counts as inactive or inconclusive; note: nearly all actives have a fitted effect of over 50% in size). Summed up: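 In this counter screen, VDR-bla HEK 293T cells receive test compound plus 3 nM final calcitriol for 16 h at 37C. Room-temperature steps of 2 h with the beta-lactamase substrate, then 30 min with CellTiter-Glo, precede the luminescence read.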

Test [7] is described as follows: qHTS assay to identify small molecule agonists of the NFkB signaling pathway - cell viability counter screen (AID 1159515). Note: series mostly up to about 61 µM; nearly all actives have a fitted effect of over 55% in size. Summed up: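 Luminescence from CellTiter-Glo (30 min, room temperature) gives viability, measured in the same wells as the beta-lactamase reporter read. Cells were NFkB-bla ME-180, 2,000 per well, treated 5 hr with compounds.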
A short description of test [8]: qHTS assay to identify small molecule agonists of the endoplasmic reticulum stress response signaling pathway (AID 1159516; active = well fitted activation curve with a large enough effect in the signal ratio in the repeat runs, not every such curve was filed as active; the % refers to the signal ratio; note: potency is the fitted concentration of half-maximal effect). Summed up:
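Read-out is beta-lactamase cleavage of a FRET substrate (405 nm excitation; 460 and 530 nm emissions) in ESRE-bla HeLa cells after a 5 hr compound exposure at 37 C. Substrate incubation ran 2 hr at room temperature.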

The nature of test [9]: qHTS assay to identify small molecule agonists of the endoplasmic reticulum stress response signaling pathway - cell viability counter screen (AID 1159517).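 Note: HeLa cells carrying an ER stress response element beta-lactamase reporter; series mostly up to about 61 µM; nearly all actives have a fitted effect of over 50% in size.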 Summed up: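 Counter-screen wells were identical to the reporter wells. Cells were plated at 1,500 per well and dosed for 5 hr, then read for luminescence 30 min after CellTiter-Glo addition.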
Test [10] can be described thus: qHTS assay to identify small molecule antagonists of the retinoid-related orphan receptor gamma (ROR-gamma) signaling pathway - cell viability counter screen (AID 1159520; active = well fitted curve in the direction sought with a large enough effect in the repeat runs; an effect the other way counts as inactive or inconclusive; note: nearly all actives have a fitted effect of over 50% in size). Summed up:
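Tet-on ROR gamma CHO cells were given compounds for 2 hr, then doxycycline hyclate at 1 uM final, and incubated 16 hr at 37 C. Viability was measured as ATP content by CellTiter-Glo luminescence.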

Test [11] can be described thus: qHTS assay to identify small molecule agonists of the farnesoid-X-receptor (FXR) signaling pathway - cell viability counter screen (AID 743218; active = well fitted curve in the direction sought with a large enough effect in the repeat runs; an effect the other way counts as inactive or inconclusive; note: nearly all actives have a fitted effect of over 45% in size). Summed up:
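HEK 293T FXR-bla cells; 5 h pre-incubation, 16 h compound exposure at 37 C; LiveBLAzer substrate 2 h RT, then CellTiter-Glo 30 min RT, luminescence.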

Test [12] in a line: qHTS assay to identify small molecule agonists of the vitamin D receptor (VDR) signaling pathway - cell viability counter screen (AID 743224; active = well fitted curve in the direction sought with a large enough effect in the repeat runs; an effect the other way counts as inactive or inconclusive; note: nearly all actives have a fitted effect of over 50% in size; note: potency is the fitted concentration of half-maximal effect). Summed up:
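Luminescence from CellTiter-Glo, read after 30 min at room temperature, reports viability of VDR-bla cells treated with compounds for 16 h at 37C in the wells used for the beta-lactamase FRET read.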

In test [13] the target is Nuclear receptor ROR-gamma (Homo sapiens) (UniProt P51449). Kind of test: qHTS assay to identify small molecule antagonists of the retinoid-related orphan receptor gamma (ROR-gamma) signaling pathway (AID 1159521; active = well fitted curve in the direction sought with a large enough effect in the repeat runs; an effect the other way counts as inactive or inconclusive; note: nearly all actives have a fitted effect of over 50% in size; note: potency is the fitted concentration of half-maximal effect). Summed up:
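Screening format: cell-based luciferase reporter in CHO cells with doxycycline-inducible RORγ. Compound pre-exposure lasts 2 h, doxycycline is 1 uM final, induction runs 16 h at 37 C, and ONE-Glo luminescence is read.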

Test [14] is described as follows: qHTS assay to identify small molecule agonists of the AP-1 signaling pathway - cell viability counter screen (AID 1159525). Note: nearly all actives have a fitted effect of over 55% in size. Summed up: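 AP-1-bla ME-180 cells in Opti-MEM with 0.5% dialyzed FBS, compound exposure 5 h at 37 C in 15-point titration. Viability read in the same wells as ATP content by CellTiter-Glo luminescence, normalised to tetra-n-octylammonium bromide and DMSO controls.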

A short description of test [15]: qHTS assay to identify small molecule agonists of the AP-1 signaling pathway (AID 1159526).
Test [16] addresses Bile acid receptor (Homo sapiens) (UniProt Q96RI1). Kind of test: qHTS assay to identify small molecule antagonists of the farnesoid-X-receptor (FXR) signaling pathway (AID 743217; active = well fitted inhibition curve with a large enough effect in the signal ratio in the repeat runs, not every such curve was filed as active; the % refers to the signal ratio). Summed up:
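HEK 293T FXR-UAS-bla, 5000 cells/well; compound + CDCA 50 uM final; 16 h, 37 °C; B/G FRET substrate 2 h RT; fluorescence.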

In test [17] the target is Retinoic acid receptor RXR-alpha (Homo sapiens) (UniProt P19793). Kind of test: qHTS assay to identify small molecule agonists of the RXR signaling pathway (AID 1159527). Note: nearly all actives have a fitted effect of over 35% in size. Summed up:
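Fluorescence ratio readout (460 vs 530 nm) from GeneBLAzer RXR-alpha HEK 293T cells after 16 hr compound treatment; cells seeded 5 hr beforehand in low-serum, charcoal-stripped medium.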

Test [18] in a line: qHTS assay to identify small molecule agonists of the peroxisome proliferator-activated receptor delta (PPARd) signaling pathway - cell viability counter screen (AID 743211; active = well fitted curve in the direction sought with a large enough effect in the repeat runs; an effect the other way counts as inactive or inconclusive; note: nearly all actives have a fitted effect of over 55% in size). Summed up:
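Following 5 h plating at 37 C and 5% CO2, PPARd UAS-bla HEK293H cells took up test compounds for 17 h. Viability was quantified by luminescence 30 min after CellTiter-Glo addition at room temperature.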

For test [19], the target named is Vitamin D3 receptor (Homo sapiens) (UniProt P11473). Nature of the test: qHTS assay to identify small molecule agonists of the vitamin D receptor (VDR) signaling pathway (AID 743222). Summed up: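 VDR-bla cells, 2,000/well; 4 h preincubation 37C; cpd (DMSO) 16 h; LiveBLAzer B/G substrate 2 h RT; fluorescence intensity read.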
Test [20] is described as follows: qHTS assay to identify small molecule antagonists of the peroxisome proliferator-activated receptor delta (PPARd) signaling pathway - cell viability counter screen (AID 743213; active = well fitted curve in the direction sought with a large enough effect in the repeat runs; an effect the other way counts as inactive or inconclusive; note: nearly all actives have a fitted effect of over 50% in size). Summed up: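 Luminescence from CellTiter-Glo, added after the bla read and incubated 30 min at room temperature, gives viability of HEK293H PPARd-bla cells exposed to compounds for 17 h at 37 C with 300 nM L165041.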

Results filed as inconclusive are left out. Values without a mark were called inactive. Calls of active or inactive are those of the source. Unless noted, calls come from the whole dose curve.

Sequence of Bile acid receptor (Homo sapiens) (Q96RI1 whole entry, looked up): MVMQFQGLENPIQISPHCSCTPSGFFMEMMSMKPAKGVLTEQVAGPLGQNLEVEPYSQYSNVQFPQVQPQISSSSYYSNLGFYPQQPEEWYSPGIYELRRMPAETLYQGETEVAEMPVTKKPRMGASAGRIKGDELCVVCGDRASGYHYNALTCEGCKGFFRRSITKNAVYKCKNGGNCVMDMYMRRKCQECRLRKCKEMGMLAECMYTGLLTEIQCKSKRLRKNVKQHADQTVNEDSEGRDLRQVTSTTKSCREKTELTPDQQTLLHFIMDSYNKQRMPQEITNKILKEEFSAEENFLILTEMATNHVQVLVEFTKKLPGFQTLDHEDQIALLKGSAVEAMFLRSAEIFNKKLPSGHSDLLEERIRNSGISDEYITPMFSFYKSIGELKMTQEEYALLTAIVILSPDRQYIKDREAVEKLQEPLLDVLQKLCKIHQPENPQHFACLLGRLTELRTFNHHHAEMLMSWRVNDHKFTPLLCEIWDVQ
Sequence of Vitamin D3 receptor (Homo sapiens) (P11473 whole entry, looked up): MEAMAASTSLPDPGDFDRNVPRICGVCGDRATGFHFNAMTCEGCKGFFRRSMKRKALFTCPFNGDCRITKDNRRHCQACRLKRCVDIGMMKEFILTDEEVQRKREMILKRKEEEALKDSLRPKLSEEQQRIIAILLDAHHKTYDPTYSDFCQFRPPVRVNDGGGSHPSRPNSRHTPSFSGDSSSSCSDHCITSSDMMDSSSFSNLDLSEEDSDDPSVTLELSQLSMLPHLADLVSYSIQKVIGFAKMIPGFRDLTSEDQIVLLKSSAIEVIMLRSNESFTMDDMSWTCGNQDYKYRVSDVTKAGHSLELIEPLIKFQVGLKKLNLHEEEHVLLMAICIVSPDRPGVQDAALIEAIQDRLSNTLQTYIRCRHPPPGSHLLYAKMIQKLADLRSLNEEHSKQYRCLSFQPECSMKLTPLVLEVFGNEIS
Sequence of Peroxisome proliferator-activated receptor delta (Homo sapiens) (Q03181 whole entry, looked up): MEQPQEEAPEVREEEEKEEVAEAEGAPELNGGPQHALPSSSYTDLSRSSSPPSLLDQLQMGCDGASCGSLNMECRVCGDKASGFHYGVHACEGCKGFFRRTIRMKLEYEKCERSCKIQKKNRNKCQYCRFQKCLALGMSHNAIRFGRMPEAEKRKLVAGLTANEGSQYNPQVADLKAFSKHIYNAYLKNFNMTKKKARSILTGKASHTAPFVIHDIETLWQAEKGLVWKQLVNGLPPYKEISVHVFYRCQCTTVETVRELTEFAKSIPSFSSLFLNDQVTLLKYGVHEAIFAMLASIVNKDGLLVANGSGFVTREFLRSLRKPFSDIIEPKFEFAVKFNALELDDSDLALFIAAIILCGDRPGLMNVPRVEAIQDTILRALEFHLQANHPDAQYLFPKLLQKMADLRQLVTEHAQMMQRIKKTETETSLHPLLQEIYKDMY
Sequence of Retinoic acid receptor RXR-alpha (Homo sapiens) (P19793 whole entry, looked up): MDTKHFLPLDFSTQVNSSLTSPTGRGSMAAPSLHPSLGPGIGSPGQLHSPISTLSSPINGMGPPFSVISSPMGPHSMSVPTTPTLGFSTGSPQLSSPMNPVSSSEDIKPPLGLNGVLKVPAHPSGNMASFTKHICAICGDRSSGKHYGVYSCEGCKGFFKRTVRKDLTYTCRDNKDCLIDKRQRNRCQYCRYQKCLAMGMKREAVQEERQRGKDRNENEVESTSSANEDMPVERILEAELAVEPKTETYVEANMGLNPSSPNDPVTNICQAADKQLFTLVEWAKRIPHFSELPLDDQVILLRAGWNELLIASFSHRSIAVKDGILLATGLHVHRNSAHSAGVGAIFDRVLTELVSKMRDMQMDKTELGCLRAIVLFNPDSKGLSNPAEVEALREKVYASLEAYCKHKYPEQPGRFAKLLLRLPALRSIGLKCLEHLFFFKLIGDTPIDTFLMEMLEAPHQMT

Consider `Cc1c([N+](=O)[O-])cc2c(c1[N+](=O)[O-])C(C)(C)CC2(C)C`, for which the Potency entry in test [1], in test [2], in test [3], in test [4], in test [5] and in test [6] was “inactive” in each case. The Potency result in [7], in test [8], in test [9] and in test [10] was “inactive” each time.

`CSC(=O)c1c(C(F)F)nc(C(F)(F)F)c(C(=O)SC)c1CC(C)C`: the Potency result in [1], in test [2], in [11], in test [4], in test [7] and in test [8] was “inactive” in each case. Also, the Potency result in [9], in test [14] and in test [15] was “inactive” throughout. Besides, the Potency in [12] is 43.4 µM (active); in [13] it was 54.2 µM (active).

Turning to `Oc1ccc2[nH]cc(CCCCN3CC=C(c4ccccc4)CC3)c2c1`, the Potency entry in test [16], in test [4], in test [12], in test [6], in [7] and in test [9] was “inactive” throughout. Also, the Potency result in test [10], in test [14] and in test [17] was “inactive” each time. Besides, the Potency in [8] was 4.25 µM (active).

For the compound `COCCC#N`, the Potency entry in test [18], in test [1], in test [2], in test [11], in [19] and in test [5] was “inactive” each time. The Potency entry in test [12], in test [6], in test [7], in [8], in test [10] and in [13] was “inactive” in each case. In addition, the Potency entry in test [14], in test [15] and in test [17] was “inactive” in each case.

Regarding `O=S1(=O)OCC2C(CO1)C1(Cl)C(Cl)=C(Cl)C2(Cl)C1(Cl)Cl` (centres undefined), the Potency entry in [1], in [2], in test [3], in [7], in test [8] and in test [9] was “inactive” in each case. In addition, the results for the Potency in [12] and in [13] were 49 µM (active) and 19.3 µM (active), respectively.

Regarding `Cc1cc2c3c(c1)C(c1ccccc1)=N[C@@H](NC(=O)c1ccncc1)C(=O)N3CC2`, the Potency entry in [18], in test [1], in [20], in test [2], in [16] and in [3] was “inactive” each time. Moreover, the Potency result in test [4], in test [12], in test [6], in test [7], in test [8] and in test [9] was “inactive” each time. For the same compound, the Potency entry in test [10] and in test [15] was “inactive” throughout.

In the case of `CN1C2CCC(C)(C)C1CC(OC(=O)C(O)(c1cccs1)c1cccs1)C2` (centres undefined), the Potency result in test [18], in test [1], in test [20], in [2], in test [16] and in test [11] was “inactive” each time. In addition, the Potency result in test [3], in test [19], in test [5], in test [12], in [6] and in test [7] was “inactive” each time. For the same compound, the Potency result in test [8], in test [10], in [13], in test [14], in test [15] and in test [17] was “inactive” in each case.

Regarding `COc1ccc(Cc2nccc3cc(OC)c(OC)cc23)cc1OC`, the Potency result in [18], in [1], in test [20], in test [11], in test [4] and in [6] was “inactive” each time. Moreover, the Potency result in test [7], in test [8], in test [9], in test [14], in test [15] and in [17] was “inactive” in each case. For the same compound, the Potency in test [13] was 4.22 µM (active).

Consider `COP(=S)(OC)Oc1nc(Cl)c(Cl)cc1Cl`, for which the Potency result in test [18], in [16], in [11], in test [3], in test [4] and in [12] was “inactive” in each case. Besides, the Potency entry in test [7], in [8], in test [9], in test [10] and in [14] was “inactive” in each case.

`ClC(Cl)C(Cl)(Cl)Cl`: the Potency entry in [18], in test [1], in [2], in test [16], in test [11] and in test [3] was “inactive” throughout. For the same compound, the Potency result in [4], in test [6], in [7], in [8], in [9] and in test [10] was “inactive” each time. The Potency result in test [15] and in test [17] was “inactive” each time.
